For twelve molecules, inhibition results are on record in ChEMBL document CHEMBL3433997, “St. Jude Leishmania screening dataset” (2016).

Assay type in all cases: functional
The target of test [1] is Solute carrier family 2, facilitated glucose transporter member 1 (Homo sapiens) (UniProt P11166). Put plainly: ST_JUDE_LEISH: Cytotoxicity at 2uM final concentration against transgenic Leishmania Mexicana promastigotes LmGLUT1 that are glucose transport deficient and complemented with the human glucose transporter GLUT1. Activity is measured by DNA content using SYBR green in vitro.
Chain of Solute carrier family 2, facilitated glucose transporter member 1 (Homo sapiens) (P11166 whole entry): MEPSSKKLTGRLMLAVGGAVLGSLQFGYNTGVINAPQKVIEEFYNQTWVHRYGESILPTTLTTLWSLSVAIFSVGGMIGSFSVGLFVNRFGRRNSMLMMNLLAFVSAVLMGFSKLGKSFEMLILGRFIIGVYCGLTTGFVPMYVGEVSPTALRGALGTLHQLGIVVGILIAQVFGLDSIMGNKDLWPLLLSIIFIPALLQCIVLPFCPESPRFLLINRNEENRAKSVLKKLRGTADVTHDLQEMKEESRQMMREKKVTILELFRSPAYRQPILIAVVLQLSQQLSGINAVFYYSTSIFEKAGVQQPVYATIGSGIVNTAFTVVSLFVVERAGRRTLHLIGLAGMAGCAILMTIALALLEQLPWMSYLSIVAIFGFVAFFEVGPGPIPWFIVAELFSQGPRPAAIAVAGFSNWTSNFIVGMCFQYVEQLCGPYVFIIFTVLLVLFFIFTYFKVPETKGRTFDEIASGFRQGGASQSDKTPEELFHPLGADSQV

Test [2] deals with Hexose transporter 1 (Plasmodium falciparum) (UniProt O97467). In words: ST_JUDE_LEISH: Cytotoxicity at 2uM final concentration against transgenic Leishmania Mexicana promastigotes LmPfHT that are glucose transport deficient and complemented with the Plasmodium falciparum hexose transporter. Activity is measured by DNA content using SYBR green in vitro.
Test [3] addresses Glucose transporter (Leishmania mexicana) (UniProt O61059). In words: ST_JUDE_LEISH: Cytotoxicity at 2uM final concentration against transgenic Leishmania Mexicana promastigotes LmGT2 that are glucose transport deficient and complemented with the L. Mexicana glucose transporter 2. Activity is measured by DNA content using SYBR green in vitro.

A word on the inhibition: it is the drop in the measured response relative to a control, in per cent.

As for `CCCc1ccc(NC(=O)c2ccc(CN3CCCN(Cc4cccc(O)c4)CC3)cc2)cc1`, the inhibition in test [1] is 3.2%; in test [2], 2.61%; in test [3] it was 3.95%.

Regarding `COCCNCc1ccc(-c2cccc(CNC3CCN(Cc4ccccc4)CC3)c2)cc1`, the inhibition in test [1] is 4%; in test [2], 3.16%; in test [3], 4.77%.

On to `O=C(NCc1cccc(F)c1)Nc1ccc(-c2cccc(-c3nc4ccccc4[nH]3)c2)cc1`, for which the inhibition in test [1] is 2.57%; in test [2], 4.32%; in test [3] it was -0.32%.

On to `CCCCCCn1c2c(c(=N)c3c1CCC3)CCC2`, for which the inhibition in test [1] was 86.4%; in test [2], 85.9%; in test [3] it was 83.1%.

Regarding `COc1ccc(C(=O)Nc2ccc(Nc3nc(C)cc(N(C)C)n3)cc2)c(OC)c1`, the inhibition stood at 5.81% in test [1], 6.65% in test [2] and 5.62% in test [3].

Take `Cc1cccc2nc(-c3cccc(-c4ccc(NC(=O)NC5CC5c5ccccc5)cc4)c3)[nH]c12` (stereo unspecified): the inhibition in test [1] was 6.4%; in test [2] it was 3.69%; in test [3], 5.64%.

For the molecule `O=S(=O)(c1ccccc1OC(F)(F)F)C1CC2CCC(C1)N2S(=O)(=O)c1cccc(C(F)(F)F)c1` (stereo unspecified), the inhibition in test [1] is 0.7%; in test [2] it was -0.63%; in test [3] it was 0.73%.

Regarding `c1ccc2cc3c(Nc4ccc(N5CCCCC5)cc4)ccnc3cc2c1`, the inhibition in test [1] was found to be 2.76%; in test [2], 4.37%; in test [3] it was 2.3%.

Consider `COc1cccc(C2=CC(C)(C)Oc3cc(OCCN(C)C)ccc32)c1`, for which the inhibition in test [1] is 0.35%; in test [2], -3.47%; in test [3], 4.3%.

Turning to `Cc1cc(C(=O)NC2CCN(Cc3ccccc3)CC2)ccc1-c1nc2cc(Cl)c(Cl)cc2[nH]1`, the inhibition is 3.63% in test [1], -0.19% in test [2] and 3.05% in test [3].

On to `CSc1ccccc1NC(=S)NC1CCN(CCCCCNC(=O)/C=C/c2ccc(Cl)c(Cl)c2)CC1`, for which the inhibition in test [1] came out at 4.66%; in test [2], 4.89%; in test [3] it was 4%.

As for `O=C(Nc1cccc(C(F)(F)F)c1)NC1CCN(c2ccnc3cc(Cl)ccc23)C1` (stereo unspecified), the inhibition is -0.97% in test [1], -2.13% in test [2] and 0.93% in test [3].
